From ChEMBL document CHEMBL1961873, “Compounds: GSK PKIS; Assays: Nanosyn kinase panel” (2012) come the findings set out here.

As a reminder, the inhibition is the relative decrease from the control value, in per cent.

Assay [1] deals with Sphingosine kinase 1 (Homo sapiens) (UniProt Q9NYA1). Particulars: at 1 µM.
Assay [2] addresses T1, Sphingosine kinase 2 (Homo sapiens) (UniProt Q9NRA0).
T1 sequence (whole entry): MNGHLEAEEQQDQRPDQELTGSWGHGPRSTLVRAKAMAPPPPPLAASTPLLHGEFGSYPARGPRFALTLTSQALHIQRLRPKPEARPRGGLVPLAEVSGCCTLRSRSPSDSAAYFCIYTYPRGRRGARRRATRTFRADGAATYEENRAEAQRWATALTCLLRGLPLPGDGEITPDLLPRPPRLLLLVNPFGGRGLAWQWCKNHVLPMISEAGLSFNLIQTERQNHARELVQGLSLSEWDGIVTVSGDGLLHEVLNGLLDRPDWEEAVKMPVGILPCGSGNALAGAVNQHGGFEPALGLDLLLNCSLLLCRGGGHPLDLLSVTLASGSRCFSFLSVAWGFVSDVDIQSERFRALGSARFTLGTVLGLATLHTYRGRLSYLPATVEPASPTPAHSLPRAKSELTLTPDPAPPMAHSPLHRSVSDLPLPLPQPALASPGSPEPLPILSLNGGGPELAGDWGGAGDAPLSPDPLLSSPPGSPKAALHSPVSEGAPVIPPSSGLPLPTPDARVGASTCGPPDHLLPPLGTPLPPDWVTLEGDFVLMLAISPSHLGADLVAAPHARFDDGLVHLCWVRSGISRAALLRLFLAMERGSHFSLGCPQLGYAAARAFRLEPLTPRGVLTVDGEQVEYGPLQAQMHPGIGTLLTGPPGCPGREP
Particulars: at 0.1 µM.

In assay [3] the target is T1, Sphingosine kinase 2 (Homo sapiens). As to conditions: at 1 µM.
Assay [4] deals with Casein kinase II subunit alpha (Homo sapiens) (UniProt P68400). Particulars: at 0.1 µM.
Chain of Casein kinase II subunit alpha (Homo sapiens) (P68400 whole entry, looked up): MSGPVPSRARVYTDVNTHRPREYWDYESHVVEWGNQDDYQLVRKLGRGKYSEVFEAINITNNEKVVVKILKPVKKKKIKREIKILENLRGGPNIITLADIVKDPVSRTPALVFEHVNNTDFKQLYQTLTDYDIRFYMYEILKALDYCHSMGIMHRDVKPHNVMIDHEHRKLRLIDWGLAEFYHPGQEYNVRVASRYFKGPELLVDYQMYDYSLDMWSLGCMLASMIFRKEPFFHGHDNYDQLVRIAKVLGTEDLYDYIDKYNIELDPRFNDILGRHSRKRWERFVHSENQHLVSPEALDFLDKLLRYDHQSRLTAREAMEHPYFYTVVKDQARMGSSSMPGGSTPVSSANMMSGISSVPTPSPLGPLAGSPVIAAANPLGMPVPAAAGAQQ
Assay [5] shares this target. As to conditions: at 1 µM.
The target of assay [6] is T2, Inhibitor of nuclear factor kappa-B kinase subunit alpha (Homo sapiens) (UniProt O15111).
T2 sequence (whole entry): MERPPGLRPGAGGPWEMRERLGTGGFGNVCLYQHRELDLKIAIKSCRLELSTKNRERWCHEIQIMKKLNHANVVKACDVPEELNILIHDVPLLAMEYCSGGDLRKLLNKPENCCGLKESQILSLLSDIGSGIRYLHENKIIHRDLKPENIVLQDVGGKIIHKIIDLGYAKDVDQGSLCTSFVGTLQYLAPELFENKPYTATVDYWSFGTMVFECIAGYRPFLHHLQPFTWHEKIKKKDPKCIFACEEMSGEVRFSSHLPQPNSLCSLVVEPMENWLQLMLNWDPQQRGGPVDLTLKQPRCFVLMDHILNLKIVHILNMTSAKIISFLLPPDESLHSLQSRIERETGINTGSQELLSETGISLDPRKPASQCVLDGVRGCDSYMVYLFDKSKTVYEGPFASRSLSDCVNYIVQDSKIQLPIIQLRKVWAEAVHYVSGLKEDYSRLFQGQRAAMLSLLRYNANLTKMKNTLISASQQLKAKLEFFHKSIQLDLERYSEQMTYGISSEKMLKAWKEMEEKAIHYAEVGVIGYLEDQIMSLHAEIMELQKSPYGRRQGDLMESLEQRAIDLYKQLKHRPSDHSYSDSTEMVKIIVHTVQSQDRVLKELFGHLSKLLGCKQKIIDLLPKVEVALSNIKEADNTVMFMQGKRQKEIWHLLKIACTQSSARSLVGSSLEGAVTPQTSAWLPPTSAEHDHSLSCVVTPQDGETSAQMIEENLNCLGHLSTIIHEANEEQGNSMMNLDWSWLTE
As to conditions: at 0.1 µM.

For assay [7], the target named is T2, Inhibitor of nuclear factor kappa-B kinase subunit alpha (Homo sapiens). As to conditions: at 1 µM.
Assay [8] concerns the target T3, Inhibitor of nuclear factor kappa-B kinase subunit beta (Homo sapiens) (UniProt O14920).
T3 sequence (whole entry): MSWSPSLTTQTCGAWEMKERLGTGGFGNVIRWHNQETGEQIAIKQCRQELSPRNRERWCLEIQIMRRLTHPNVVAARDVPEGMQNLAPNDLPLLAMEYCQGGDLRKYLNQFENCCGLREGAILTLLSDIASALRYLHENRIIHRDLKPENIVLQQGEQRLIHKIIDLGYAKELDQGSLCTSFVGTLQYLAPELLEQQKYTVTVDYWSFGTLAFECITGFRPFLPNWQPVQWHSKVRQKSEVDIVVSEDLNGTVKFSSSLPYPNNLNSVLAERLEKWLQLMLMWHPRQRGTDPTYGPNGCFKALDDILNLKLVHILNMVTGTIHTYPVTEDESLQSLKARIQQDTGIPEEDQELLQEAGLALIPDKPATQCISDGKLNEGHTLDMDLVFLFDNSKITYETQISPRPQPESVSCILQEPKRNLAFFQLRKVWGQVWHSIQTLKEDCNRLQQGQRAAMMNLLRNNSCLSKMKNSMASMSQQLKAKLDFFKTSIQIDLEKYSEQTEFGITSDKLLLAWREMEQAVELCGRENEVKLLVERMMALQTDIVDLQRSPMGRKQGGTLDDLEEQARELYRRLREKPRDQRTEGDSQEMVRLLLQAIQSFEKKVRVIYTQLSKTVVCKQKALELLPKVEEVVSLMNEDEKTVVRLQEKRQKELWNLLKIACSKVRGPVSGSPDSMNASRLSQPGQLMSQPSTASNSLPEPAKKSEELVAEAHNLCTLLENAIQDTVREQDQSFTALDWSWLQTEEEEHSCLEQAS
Particulars: at 0.1 µM.

For assay [9], the target named is T3, Inhibitor of nuclear factor kappa-B kinase subunit beta (Homo sapiens). As to conditions: at 1 µM.
Assay [10] has as its target T4, Inhibitor of nuclear factor kappa-B kinase subunit epsilon (Homo sapiens) (UniProt Q14164).
T4 sequence (whole entry): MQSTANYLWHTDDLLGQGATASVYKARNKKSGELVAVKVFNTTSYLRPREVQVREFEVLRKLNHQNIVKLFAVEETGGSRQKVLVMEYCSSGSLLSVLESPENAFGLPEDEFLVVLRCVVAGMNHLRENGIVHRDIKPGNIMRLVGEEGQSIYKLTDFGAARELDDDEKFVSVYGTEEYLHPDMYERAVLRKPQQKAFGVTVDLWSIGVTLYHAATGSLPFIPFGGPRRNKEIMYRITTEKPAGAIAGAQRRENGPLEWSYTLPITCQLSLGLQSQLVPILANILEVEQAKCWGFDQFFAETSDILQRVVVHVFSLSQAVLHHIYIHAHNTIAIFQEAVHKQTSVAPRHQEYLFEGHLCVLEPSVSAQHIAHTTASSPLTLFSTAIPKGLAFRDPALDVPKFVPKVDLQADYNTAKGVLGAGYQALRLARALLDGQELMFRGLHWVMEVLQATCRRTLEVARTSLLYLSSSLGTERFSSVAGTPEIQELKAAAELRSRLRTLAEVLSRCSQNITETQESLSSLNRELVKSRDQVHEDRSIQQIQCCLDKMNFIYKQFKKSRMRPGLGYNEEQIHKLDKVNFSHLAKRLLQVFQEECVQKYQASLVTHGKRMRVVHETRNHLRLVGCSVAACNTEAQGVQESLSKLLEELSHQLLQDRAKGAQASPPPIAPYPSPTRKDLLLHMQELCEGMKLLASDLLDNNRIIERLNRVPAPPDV
As to conditions: at 0.1 µM.

The target of assay [11] is T4, Inhibitor of nuclear factor kappa-B kinase subunit epsilon (Homo sapiens). Particulars: at 1 µM.
The target of assay [12] is T5, Serine/threonine-protein kinase Nek1 (Homo sapiens) (UniProt Q96PY6).
T5 sequence (whole entry): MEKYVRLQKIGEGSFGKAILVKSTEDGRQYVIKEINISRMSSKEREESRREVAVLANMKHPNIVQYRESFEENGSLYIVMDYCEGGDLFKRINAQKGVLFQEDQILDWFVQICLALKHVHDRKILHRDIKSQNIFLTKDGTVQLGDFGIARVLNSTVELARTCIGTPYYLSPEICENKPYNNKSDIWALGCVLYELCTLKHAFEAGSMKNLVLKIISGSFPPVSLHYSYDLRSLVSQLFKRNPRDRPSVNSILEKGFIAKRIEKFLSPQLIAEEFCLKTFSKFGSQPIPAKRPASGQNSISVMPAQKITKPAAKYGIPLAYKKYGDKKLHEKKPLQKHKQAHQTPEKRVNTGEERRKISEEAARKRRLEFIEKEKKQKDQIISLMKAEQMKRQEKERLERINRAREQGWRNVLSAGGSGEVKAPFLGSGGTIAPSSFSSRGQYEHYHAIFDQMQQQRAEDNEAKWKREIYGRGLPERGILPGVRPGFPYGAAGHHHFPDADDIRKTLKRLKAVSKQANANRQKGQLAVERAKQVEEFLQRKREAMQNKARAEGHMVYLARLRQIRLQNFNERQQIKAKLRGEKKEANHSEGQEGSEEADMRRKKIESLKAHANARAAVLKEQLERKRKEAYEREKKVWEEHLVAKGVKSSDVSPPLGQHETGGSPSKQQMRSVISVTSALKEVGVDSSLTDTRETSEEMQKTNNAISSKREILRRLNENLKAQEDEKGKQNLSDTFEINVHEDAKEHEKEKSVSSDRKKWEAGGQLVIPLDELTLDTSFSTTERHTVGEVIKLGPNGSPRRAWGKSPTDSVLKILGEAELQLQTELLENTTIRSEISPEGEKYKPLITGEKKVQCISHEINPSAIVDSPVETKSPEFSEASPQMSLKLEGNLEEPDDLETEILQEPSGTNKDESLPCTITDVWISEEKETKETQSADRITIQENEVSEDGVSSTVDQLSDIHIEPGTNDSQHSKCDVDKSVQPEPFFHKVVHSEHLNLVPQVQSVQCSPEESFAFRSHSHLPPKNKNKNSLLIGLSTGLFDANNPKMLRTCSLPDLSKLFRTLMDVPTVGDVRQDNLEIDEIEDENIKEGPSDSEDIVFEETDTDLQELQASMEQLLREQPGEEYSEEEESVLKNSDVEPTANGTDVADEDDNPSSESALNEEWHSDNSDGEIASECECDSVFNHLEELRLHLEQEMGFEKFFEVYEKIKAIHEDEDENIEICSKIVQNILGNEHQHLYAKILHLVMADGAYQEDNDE
As to conditions: at 0.1 µM.

Assay [13] deals with T5, Serine/threonine-protein kinase Nek1 (Homo sapiens). Particulars: at 1 µM.
In assay [14] the target is T6, Serine/threonine-protein kinase Nek2 (Homo sapiens) (UniProt P51955).
T6 sequence (whole entry): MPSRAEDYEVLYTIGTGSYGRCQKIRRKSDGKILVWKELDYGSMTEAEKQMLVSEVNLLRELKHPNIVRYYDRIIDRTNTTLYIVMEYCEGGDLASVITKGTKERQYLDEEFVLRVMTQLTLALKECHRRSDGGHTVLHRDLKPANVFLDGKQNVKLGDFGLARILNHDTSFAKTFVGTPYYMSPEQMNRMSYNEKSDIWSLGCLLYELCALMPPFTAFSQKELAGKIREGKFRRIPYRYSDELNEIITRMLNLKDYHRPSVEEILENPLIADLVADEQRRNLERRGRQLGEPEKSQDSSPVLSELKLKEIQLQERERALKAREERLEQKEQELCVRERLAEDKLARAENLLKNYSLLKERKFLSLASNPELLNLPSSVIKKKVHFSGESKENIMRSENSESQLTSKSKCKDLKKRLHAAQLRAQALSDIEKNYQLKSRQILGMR
Particulars: at 0.1 µM.

Assay [15] deals with T6, Serine/threonine-protein kinase Nek2 (Homo sapiens). As to conditions: at 1 µM.
Assay [16] deals with Serine/threonine-protein kinase Nek6 (Homo sapiens) (UniProt Q9HC98). As to conditions: at 0.1 µM.
Chain of Serine/threonine-protein kinase Nek6 (Homo sapiens) (Q9HC98 whole entry): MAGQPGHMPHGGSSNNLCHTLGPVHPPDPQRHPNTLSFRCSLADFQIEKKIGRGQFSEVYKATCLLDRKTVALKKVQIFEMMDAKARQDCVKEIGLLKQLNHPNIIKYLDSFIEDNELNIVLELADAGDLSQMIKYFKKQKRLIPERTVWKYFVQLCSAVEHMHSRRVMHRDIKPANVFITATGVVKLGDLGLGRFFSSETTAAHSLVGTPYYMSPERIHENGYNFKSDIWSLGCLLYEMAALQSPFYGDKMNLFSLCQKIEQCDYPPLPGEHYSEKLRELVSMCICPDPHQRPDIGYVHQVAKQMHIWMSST
Assay [17] shares this target. Particulars: at 1 µM.
Assay [18] concerns the target Serine/threonine-protein kinase Nek7 (Homo sapiens) (UniProt Q8TDX7). As to conditions: at 0.1 µM.
Assay [19] shares this target. As to conditions: at 1 µM.
The target in assay [20] is T7, Serine/threonine-protein kinase Nek9 (Homo sapiens) (UniProt Q8TD19).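 Note: reported value is the mean percent inhibition of NEK9.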
T7 sequence (whole entry): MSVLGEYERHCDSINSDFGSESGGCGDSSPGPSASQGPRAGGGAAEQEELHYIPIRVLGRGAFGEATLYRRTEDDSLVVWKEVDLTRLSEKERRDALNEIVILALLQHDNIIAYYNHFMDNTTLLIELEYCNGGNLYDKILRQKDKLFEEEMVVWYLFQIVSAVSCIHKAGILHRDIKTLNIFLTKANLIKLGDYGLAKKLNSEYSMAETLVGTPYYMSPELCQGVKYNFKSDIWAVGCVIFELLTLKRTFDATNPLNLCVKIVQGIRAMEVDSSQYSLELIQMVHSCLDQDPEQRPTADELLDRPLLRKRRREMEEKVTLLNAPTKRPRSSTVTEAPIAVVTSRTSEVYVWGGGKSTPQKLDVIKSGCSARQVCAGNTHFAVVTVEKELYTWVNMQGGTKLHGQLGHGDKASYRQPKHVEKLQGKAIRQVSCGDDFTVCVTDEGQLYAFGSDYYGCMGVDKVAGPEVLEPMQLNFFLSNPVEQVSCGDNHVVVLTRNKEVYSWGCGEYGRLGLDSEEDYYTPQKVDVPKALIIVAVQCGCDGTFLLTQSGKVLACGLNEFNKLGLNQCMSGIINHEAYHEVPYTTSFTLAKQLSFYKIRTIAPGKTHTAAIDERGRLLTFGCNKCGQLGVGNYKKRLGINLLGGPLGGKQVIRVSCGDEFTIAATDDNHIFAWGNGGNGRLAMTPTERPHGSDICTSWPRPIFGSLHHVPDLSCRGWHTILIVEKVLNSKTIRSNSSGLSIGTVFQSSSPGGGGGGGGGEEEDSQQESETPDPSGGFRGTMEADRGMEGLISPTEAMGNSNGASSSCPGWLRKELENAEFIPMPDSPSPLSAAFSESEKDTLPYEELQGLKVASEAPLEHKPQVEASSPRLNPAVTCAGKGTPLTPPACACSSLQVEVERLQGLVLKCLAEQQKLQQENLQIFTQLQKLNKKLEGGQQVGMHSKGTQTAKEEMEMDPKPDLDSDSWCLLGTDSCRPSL
Particulars: at 0.1 µM.

Chain of Serine/threonine-protein kinase Nek7 (Homo sapiens) (Q8TDX7 whole entry, looked up): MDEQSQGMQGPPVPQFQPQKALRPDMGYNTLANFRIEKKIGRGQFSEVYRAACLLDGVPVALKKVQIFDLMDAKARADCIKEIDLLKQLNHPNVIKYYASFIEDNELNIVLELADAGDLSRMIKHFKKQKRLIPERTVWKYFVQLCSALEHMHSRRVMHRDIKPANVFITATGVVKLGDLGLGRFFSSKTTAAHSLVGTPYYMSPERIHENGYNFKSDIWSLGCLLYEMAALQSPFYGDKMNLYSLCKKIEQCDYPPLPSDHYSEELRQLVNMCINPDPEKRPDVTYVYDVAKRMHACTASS
Chain of Sphingosine kinase 1 (Homo sapiens) (Q9NYA1 whole entry): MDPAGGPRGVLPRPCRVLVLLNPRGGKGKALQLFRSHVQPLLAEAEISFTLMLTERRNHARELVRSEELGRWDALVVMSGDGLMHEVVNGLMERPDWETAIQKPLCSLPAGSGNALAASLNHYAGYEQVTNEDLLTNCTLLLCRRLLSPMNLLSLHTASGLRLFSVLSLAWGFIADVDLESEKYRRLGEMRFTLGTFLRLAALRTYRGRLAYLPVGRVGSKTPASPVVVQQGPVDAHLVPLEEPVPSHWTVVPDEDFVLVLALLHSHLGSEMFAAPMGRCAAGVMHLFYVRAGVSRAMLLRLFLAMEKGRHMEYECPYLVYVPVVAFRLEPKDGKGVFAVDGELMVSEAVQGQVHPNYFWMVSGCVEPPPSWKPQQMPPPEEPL

In the case of `Cc1ccc(C(=O)NC(C)C)cc1-c1ccc(C(=O)NCC2CC2)cc1`, the inhibition is -2.98% in assay [1]; -1.05% in [2]; 1.77% in assay [3]; 7.28% in assay [4]; 0.22% in assay [5]; 2.97% in [6]. Besides, the inhibition in [7] was -1.81%; in assay [8], -0.39%; in assay [9], -1.83%; in [10] it was -5.06%; in assay [11], -4.16%; in assay [12] it was -1.29%. Also, the inhibition was -1.39% in assay [13]; -3.14% in [14]; -3.6% in assay [15]; -3.09% in assay [16]; -3.72% in [17]; -6.3% in [18]. The inhibition in [19] was -4.59%; in assay [20] it was 3.16%.
